Common to all, as to settings: concentration: 10 µM; 24 h
The test system of assay [1] is HCC1569. The assay can be described thus: cell number relative to DMSO (% of DMSO); higher = more cells (less growth inhibition / toxicity). In outline: (§1)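 Using 384-well plates with 800 cells per well in RPMI plus 10% FBS, HCC1569 and TDF cells were exposed to compounds at 10 µM, in triplicate, for 24 h at 37 °C. Imaging of six fields per well at ×10 followed H1.0 and DAPI staining. The reported quantity, H1.0 nuclear intensity or cell number, is a median of replicates given as percent of the plate control, and HCC1569 values were smoothed for positional effects.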

The test system of assay [2] is TDF. Described as above. The method, boiled down: as §1
Assay [3] deals with TDF. The assay is described as follows: H1.0 immunofluorescence intensity relative to DMSO (% of DMSO); higher = stronger H1.0 induction, active = 120 or more. In outline:
as §1

The subject of assay [4] is HCC1569. The assay is described as follows: H1.0 immunofluorescence intensity relative to DMSO (% of DMSO); higher = stronger H1.0 induction, active = 140 or more. In outline: as §1

± gives the standard deviation of the averaged measurements.
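Throughout, for H1.0 immunofluorescence intensity relative to DMSO: TDF is a line of transformed human dermal fibroblasts of mesenchymal origin.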
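Throughout, for cell number relative to DMSO: TDF denotes transformed human dermal fibroblasts of mesenchymal origin.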

Take `Cc1ccc(NC(=O)CCCCCC(=O)Nc2ccccc2N)cc1` [N~1~-(2-aminophenyl)-N~7~-(4-methylphenyl)heptanediamide]: the cell number in the assay with HCC1569 [1] amounted to 96.1; in the assay on TDF [2] it was 70.6. Besides, the results for the H1.0 immunofluorescence intensity in the assay with TDF [3] and in the assay with HCC1569 [4] were 113 (inactive) and 214 (active), respectively.

As to `COC(=O)C1=C(C)NC(C)=C([N+](=O)[O-])C1c1ccccc1C(F)(F)F` (racemic), the cell number in the assay with HCC1569 [1] was 99; with TDF [2] it was 103. In addition, the figures for the H1.0 immunofluorescence intensity in the assay on TDF [3] and with HCC1569 [4] were 92.2 (inactive) and 98 (inactive), respectively.

On to `N#Cc1ccc(C(c2ccc(C#N)cc2)n2cncn2)cc1` [Letrozole], for which the cell number was 100 in the assay with HCC1569 [1] and 103 in the assay on TDF [2]. The values for the H1.0 immunofluorescence intensity with TDF [3] and with HCC1569 [4] were 96.8 (inactive) and 102 (inactive), respectively.

In the case of `CC1=C(CC(=O)O)c2cc(F)ccc2C1=Cc1ccc(S(C)=O)cc1` (stereo unspecified) [Sulindac], the cell number in the assay on HCC1569 [1] was 103 ± 2; with TDF [2] it was 111 ± 6.2. In addition, the H1.0 immunofluorescence intensity was 95 (inactive) in the assay with TDF [3] and 100 (inactive) in the assay on HCC1569 [4].

Consider `NCC(O)c1ccc(O)c(O)c1.O=C(O)C(O)C(O)C(=O)O` (stereo not drawn) [L(-)-Norepinephrine bitartrate], for which the cell number with HCC1569 [1] amounted to 109; with TDF [2], 106. Also, the H1.0 immunofluorescence intensity is 95.8 (inactive) in the assay on TDF [3] and 94.6 (inactive) in the assay on HCC1569 [4].

As to `CC(C)Cn1c(=O)n(C)c(=O)c2[nH]cnc21` [3-Isobutyl-1-methylxanthine], the cell number in the assay on HCC1569 [1] is 114; in the assay with TDF [2], 118. Moreover, the H1.0 immunofluorescence intensity in the assay on TDF [3] is 90.5 (inactive); with HCC1569 [4], 88.2 (inactive).

For `Nc1nc(Cl)nc2c1ncn2C1OC(CO)C(O)C1O` (stereo unspecified) [2-Chloroadenosine], the cell number was 99.3 in the assay on HCC1569 [1] and 119 in the assay with TDF [2]. Also, the H1.0 immunofluorescence intensity in the assay with TDF [3] was 87.8 (inactive); in the assay with HCC1569 [4] it was 89 (inactive).

In the case of `CCCCCCCCCCCCCCC(O)C(O)C(CO)NC(C)=O` (stereo unspecified) [C2 Phytoceramide], the cell number in the assay on HCC1569 [1] came out at 79.1; in the assay with TDF [2] it was 86.5. In addition, the H1.0 immunofluorescence intensity was 110 (inactive) with TDF [3] and 101 (inactive) in the assay on HCC1569 [4].

Regarding `COc1ccc(C2Sc3ccccc3N(CCN(C)C)C(=O)C2OC(C)=O)cc1` (stereo unspecified) [Diltiazem], the cell number with HCC1569 [1] is 104; in the assay with TDF [2], 107. Also, the H1.0 immunofluorescence intensity is 92 (inactive) in the assay with TDF [3] and 101 (inactive) in the assay on HCC1569 [4].

Values taken from the supplement of paper PMC7156485.
